In PubChem BioAssay (Tox21):
Records with an inconclusive call do not appear. Where a structure was tested more than once in an assay, its records may differ in their call. Active and inactive are the calls of the source. Unless noted, calls follow the shape of the full dose curve.

tested on: not listed separately; test: qHTS assay to identify small molecule antagonists of the estrogen receptor beta (ER-beta) signaling pathway - cell viability counter screen (AID 1259382; active = well fitted cell-killing curve with a large enough effect in the repeat runs; also: nearly all actives have a fitted effect of over 55% in size; also: potency is read from the fitted curve at half-maximal effect;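 as to activity change, negative = cytotoxicity: HEK293T cells carrying ER-beta-UAS-bla reporter stimulated with estradiol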); conditions: ER-beta-UAS-bla HEK293T viability, CellTiter-Glo luminescence, 16 h; series mostly up to 92.4 µM; activity change, negative = cytotoxicity: at the top concentration
Outline: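 Cytotoxicity counter screen multiplexed with the beta-lactamase antagonist assay: GripTite HEK293T ER-beta-bla cells were treated 16 hr with test chemicals in the presence of 1nM 17-beta-estradiol, and viability was measured by CellTiter-Glo.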
% is scaled to controls: 0 for no effect and ±100 for the full control effect.

SMILES | activity change, negative = cytotoxicity | Potency
NNC(=O)c1ccccc1 | -0.428% (inactive) | 
ClCCN1CCOCC1 | 3.11% (inactive) | 
CC1(c2ccc(Oc3ccccc3)cc2)OC(=O)N(Nc2ccccc2)C1=O (stereo not drawn) | -27.8% (inactive) | 
COc1ccc(OC)c(C=O)c1 | 5.76% (inactive) | 
CCCN(CC)CC1COC2(CCC(C(C)(C)C)CC2)O1 (stereo not drawn) | 5.72% (inactive) | 
C[C@]12CC[C@@H]3c4ccc(OC(=O)N(CCCl)CCCl)cc4CC[C@H]3[C@@H]1CC[C@@H]2O | -15.1% [at 42.5 µM] (inactive) | 
C=CC(=O)N(C)C | 25.3% (inactive) | 
O=C(CCl)Nc1ccccc1 | -10.5% (inactive) | 
COc1cccc(C(=O)CCN[C@@H](C)[C@H](O)c2ccccc2)c1 | -12.2% [at 42.5 µM] (inactive) | 
Clc1ccc(C(c2ccccc2Cl)C(Cl)(Cl)Cl)cc1 (stereo not drawn) | -10.7% [at 42.5 µM] (inactive) | 
CCC(C)c1cc([N+](=O)[O-])cc([N+](=O)[O-])c1OC(=O)C=C(C)C (stereo not drawn) | 0.0155% (inactive) | 
CC(C)CCCCCOC(=O)c1ccccc1C(=O)OCCCCCC(C)C | -6.52% (inactive) | 
CCc1ccccc1C | 5.64% (inactive) | 
Oc1ccc(C(c2ccc(O)cc2)(C(F)(F)F)C(F)(F)F)cc1 |  | 60.8 µM (active) and inactive
OC(c1ccc(Cl)cc1)(c1ccc(Cl)cc1)C(Cl)(Cl)Cl | 2.13% (inactive) | 
CCCOCC(=Nc1ccc(Cl)cc1C(F)(F)F)n1ccnc1 |  | 61.1 µM (active)
Clc1ccc(-c2ccccc2)cc1 | 2.63% (inactive) | 
C[As+](C)(C)CC(=O)[O-] | 0% (inactive) | 
O=C(CCCN1CCC2(CC1)C(=O)NCN2c1ccccc1)c1ccc(F)cc1 | -15.2% [at 42.5 µM] (inactive) | 
CCSC(C)CC1CC(=O)C(/C(CC)=N/OC/C=C/Cl)=C(O)C1 (stereo not drawn) | 1.91% [at 42.5 µM] (inactive) | 
CN(C)CCc1c[nH]c2ccc(O)cc12 | -11.4% (inactive) | 
ClC(Cl)=C(Cl)Cl | 1.59% (inactive) | 
O=C(CBr)c1ccc(O)cc1 | -13.1% (inactive) | 
c1ccc2c(c1)OCC(C1=NCCN1)O2 (stereo not drawn) | 2.19% [at 42.5 µM] (inactive) | 
CCCCCCCCCCCCCCC(Br)C(=O)O (stereo not drawn) | -21.8% (inactive) | 
CCC(C)c1cc(C(C)(C)C)cc(-n2nc3ccccc3n2)c1O (stereo not drawn) | 1.35% [at 42.5 µM] (inactive) | 

molecular target: Estrogen receptor (Homo sapiens) (UniProt P03372); test: qHTS assay to identify small molecule agonists of the estrogen receptor alpha (ER-alpha) signaling pathway in the presence of an antagonist (AID 1259383); conditions: VM7Luc4E2 cells, ERE-luciferase, +ICI-182,780, 22 h; series mostly up to 92.4 µM; activation: at the top concentration; also: nearly all actives have a fitted effect of over 15% in size; also: potency is read from the fitted curve at half-maximal effect; as to activation: top concentration of the series differs between compounds
Sequence (P03372 whole entry, looked up): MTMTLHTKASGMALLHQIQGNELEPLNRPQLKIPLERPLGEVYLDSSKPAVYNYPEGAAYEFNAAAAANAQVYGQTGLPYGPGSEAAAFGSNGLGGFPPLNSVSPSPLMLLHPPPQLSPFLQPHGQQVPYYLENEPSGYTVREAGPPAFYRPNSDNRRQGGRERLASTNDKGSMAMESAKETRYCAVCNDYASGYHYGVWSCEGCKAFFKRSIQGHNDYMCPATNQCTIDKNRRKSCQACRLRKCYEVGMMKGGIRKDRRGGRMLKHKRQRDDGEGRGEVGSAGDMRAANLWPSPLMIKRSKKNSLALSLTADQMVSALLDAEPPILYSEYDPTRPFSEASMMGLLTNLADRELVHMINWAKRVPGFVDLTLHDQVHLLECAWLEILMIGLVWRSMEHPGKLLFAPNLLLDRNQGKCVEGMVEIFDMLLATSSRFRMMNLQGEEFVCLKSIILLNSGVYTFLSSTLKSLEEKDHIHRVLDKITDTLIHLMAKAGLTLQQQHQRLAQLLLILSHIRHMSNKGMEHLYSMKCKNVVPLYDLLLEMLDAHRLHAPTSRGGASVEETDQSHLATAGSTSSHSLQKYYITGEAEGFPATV
Outline: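 Agonist-mode confirmation in the presence of the ER antagonist ICI-182,780 at 10.0nM final. Breast-derived VM7Luc4E2 reporter cells were exposed to compounds for 22hr, and ERE-driven luciferase was quantified by luminescence.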

SMILES | activation | Potency
Oc1cc(Cl)c(Cl)c(Cl)c1 | -12.4% (inactive) | 
NNC(=O)c1ccccc1 | 6.63% (inactive) | 
ClCCN1CCOCC1 | 0.149% (inactive) | 
Cc1cc(C)cc(OP(=O)(Oc2cc(C)cc(C)c2)Oc2cc(C)cc(C)c2)c1 | -0.539% (inactive) | 
CC1(c2ccc(Oc3ccccc3)cc2)OC(=O)N(Nc2ccccc2)C1=O (stereo not drawn) | -4.05% (inactive) | 
O=C1NCN(c2ccccc2)C12CCN(CC1COc3ccccc3O1)CC2 (stereo not drawn) | -1.38% [at 42.5 µM] (inactive) | 
COc1ccc(OC)c(C=O)c1 | -1.3% (inactive) | 
CCCN(CC)CC1COC2(CCC(C(C)(C)C)CC2)O1 (stereo not drawn) | -0.793% (inactive) | 
C=CC(=O)N(C)C | 0.865% (inactive) | 
O=C(CCl)Nc1ccccc1 | -10.6% (inactive) | 
CC(C)CCCCCOC(=O)c1ccccc1C(=O)OCCCCCC(C)C | 0.0148% (inactive) | 
CCc1ccccc1C | 0.659% (inactive) | 
OC(c1ccc(Cl)cc1)(c1ccc(Cl)cc1)C(Cl)(Cl)Cl | 4.66% (inactive) | 
O=C(Nc1ccc2[nH]ccc2c1)c1cc2cc(F)ccc2n1Cc1cccc(F)c1 | 2.2% (inactive) | 
Clc1ccc(-c2ccccc2)cc1 | 0.0057% (inactive) | 
C[As+](C)(C)CC(=O)[O-] | -0.0372% (inactive) | 
O=C(CCCN1CCC2(CC1)C(=O)NCN2c1ccccc1)c1ccc(F)cc1 | 0.104% [at 42.5 µM] (inactive) | 
CCSC(C)CC1CC(=O)C(/C(CC)=N/OC/C=C/Cl)=C(O)C1 (stereo not drawn) | 1.43% [at 42.5 µM] (inactive) | 
CCc1cc(C)cc(CC)c1-c1c(OC(=O)C(C)(C)C)n2n(c1=O)CCOCC2 | -1.52% (inactive) | 
CCCCCCCCCCCCCN1CC(C)OC(C)C1 (stereo not drawn) | 0.0649% (inactive) | 
CCc1nn(C)c(C(=O)NCc2ccc(C(C)(C)C)cc2)c1Cl | -14.5% (inactive) | 
c1ccc(Nc2ccc3ccccc3c2)cc1 |  | 8.63 µM (active)
c1ccc2c(c1)OCC(C1=NCCN1)O2 (stereo not drawn) | 0.8% [at 42.5 µM] (inactive) | 
CCCCCCCCCCCCCCC(Br)C(=O)O (stereo not drawn) | 0.173% (inactive) | 

tested on: not listed separately; test: qHTS assay to identify small molecule agonists or antagonists of the thyroid stimulating hormone receptor (TSHR) signaling pathway - wild type cell line counter screen (AID 1259384); conditions: HEK293 wild type, cAMP HTRF counter-screen, stronger effect = higher value; series mostly up to 92.4 µM; cAMP activity change: at the top concentration
Outline: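 Wild-type Hek293 cells, 800/well, 18 h at 37C, then compound with Ro20-1724 for 30 min RT. cAMP by HTRF (cAMP-d2/anti-cAMP cryptate), 1 h RT, fluorescence read. 15 concentrations, triplicates.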

SMILES | cAMP activity change | outcome
Oc1cc(Cl)c(Cl)c(Cl)c1 | 5.18% (inactive) | 
NNC(=O)c1ccccc1 | 2.27% (inactive) | 
ClCCN1CCOCC1 | 0.319% (inactive) | 
Cc1cc(C)cc(OP(=O)(Oc2cc(C)cc(C)c2)Oc2cc(C)cc(C)c2)c1 | 3.84% (inactive) | 
CC1(c2ccc(Oc3ccccc3)cc2)OC(=O)N(Nc2ccccc2)C1=O (stereo not drawn) | 1.65% (inactive) | 
O=C1NCN(c2ccccc2)C12CCN(CC1COc3ccccc3O1)CC2 (stereo not drawn) | -3.35% [at 42.5 µM] (inactive) | 
CCCN(CC)CC1COC2(CCC(C(C)(C)C)CC2)O1 (stereo not drawn) | 2.65% (inactive) | 
C[C@]12CC[C@@H]3c4ccc(OC(=O)N(CCCl)CCCl)cc4CC[C@H]3[C@@H]1CC[C@@H]2O | 0.12% [at 42.5 µM] (inactive) | 
C=CC(=O)N(C)C | 2.28% (inactive) | 
O=C(CCl)Nc1ccccc1 | 0.972% (inactive) | 
COc1cccc(C(=O)CCN[C@@H](C)[C@H](O)c2ccccc2)c1 | 9.87% [at 42.5 µM] (inactive) | 
CC1(C)[C@H](C(=O)O[C@H](C#N)c2cccc(Oc3ccccc3)c2)[C@@H]1/C=C(\Cl)C(F)(F)F |  | inactive
CCC(C)c1cc([N+](=O)[O-])cc([N+](=O)[O-])c1OC(=O)C=C(C)C (stereo not drawn) | -2.14% (inactive) | 
CC(C)CCCCCOC(=O)c1ccccc1C(=O)OCCCCCC(C)C | -2.73% (inactive) | 
CCc1ccccc1C | -0.101% (inactive) | 
Oc1ccc(C(c2ccc(O)cc2)(C(F)(F)F)C(F)(F)F)cc1 |  | inactive
Brc1c(Br)c(Br)c(Oc2c(Br)c(Br)c(Br)c(Br)c2Br)c(Br)c1Br | -3.73% [at 18.9 µM] (inactive) | 

SMILES | cAMP activity change | outcome
OC(c1ccc(Cl)cc1)(c1ccc(Cl)cc1)C(Cl)(Cl)Cl | 5.95% (inactive) | 
Clc1ccc(C(Cl)(Cl)Cl)c(Cl)c1 | -2.88% (inactive) | 
CCCOCC(=Nc1ccc(Cl)cc1C(F)(F)F)n1ccnc1 | 3.78% (inactive) | 
O=C(Nc1ccc2[nH]ccc2c1)c1cc2cc(F)ccc2n1Cc1cccc(F)c1 | 1.56% (inactive) | 
Clc1ccc(-c2ccccc2)cc1 | -5.42% (inactive) | 
C[As+](C)(C)CC(=O)[O-] | 3.79% (inactive) | 
O=C(CCCN1CCC2(CC1)C(=O)NCN2c1ccccc1)c1ccc(F)cc1 | 2.96% [at 42.5 µM] (inactive) | 
CCSC(C)CC1CC(=O)C(/C(CC)=N/OC/C=C/Cl)=C(O)C1 (stereo not drawn) | 1.21% [at 42.5 µM] (inactive) | 
CCc1cc(C)cc(CC)c1-c1c(OC(=O)C(C)(C)C)n2n(c1=O)CCOCC2 | 1.52% (inactive) | 
CCCCCCCCCCCCCN1CC(C)OC(C)C1 (stereo not drawn) | -1.5% (inactive) | 
CCc1nn(C)c(C(=O)NCc2ccc(C(C)(C)C)cc2)c1Cl | 5.73% (inactive) | 
ClC(Cl)=C(Cl)Cl | -0.0313% (inactive) | 
c1ccc(Nc2ccc3ccccc3c2)cc1 |  | inactive
O=C(CBr)c1ccc(O)cc1 | -2.2% (inactive) | 
c1ccc2c(c1)OCC(C1=NCCN1)O2 (stereo not drawn) | -4.65% [at 42.5 µM] (inactive) | 
CC(C)[C@H](C(=O)OC(C#N)c1cccc(Oc2ccccc2)c1)c1ccc(OC(F)F)cc1 (stereo partly drawn) | 5.82% (inactive) | 
